Screening data as filed in PubChem BioAssay.
TrxR1 substrate: substrates of rat thioredoxin reductase 1 | 390,000 tested, 0.01% active | purified TrxR1 substrate turnover, NADPH consumption readout | AID 588456 | Potency, µM (titrated, usually from 114 µM), without a hit: top-dose activity change, negative = substrate turnover | O89049; also: potency is read from the fitted curve at half-maximal effect; % is scaled to controls: 0 for no effect and ±100 for the full control effect; nearly all actives have a fitted effect of over 50% in size
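Rat TrxR1, dispensed at 90 nM, was prereduced with 400 uM NADPH (final) for 5 min at ~22 deg C, then incubated with compound 15 min before 400 uM selenite. A first-read NADPH fluorescence drop versus no-compound background flagged substrates.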
Coupling enz: counter-screen for Giardia aldolase inhibitors: coupling enzyme system; 290,000 tested, 0.67% active; activity change, negative = inhibition, % at 58.2 µM, hits read low; coupling enzyme system counterscreen, AmpLite Red fluorescence; in the data active = activity change below about -30%; also: % is scaled to controls: 0 for no effect and ±100 for the full control effect
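Counterscreen lacking aldolase: glyceraldehyde-3-phosphate coupling-enzyme reagent preincubated 10 min at RT with compound (at 57.5 uM final), then substrate/coupling system with AmpLite Red added; fluorescence read at 525/598 nm after 20 min RT.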
TrxR1 inh-1: inhibitors of rat thioredoxin reductase 1; O89049; recombinant rTrxR1, NADPH fluorescence consumption, selenite substrate; Potency, µM (series often up to 114 µM), inactives show top-dose activity change, negative = inhibition, actives largely listed as inhibitors; 390,000 tested, 1% active; AID 588453; also: potency is read from the fitted curve at half-maximal effect; % is scaled to controls: 0 for no effect and ±100 for the full control effect; nearly all actives have a fitted effect of over 65% in size
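Rat TrxR1 (90 nM in the dispensed reagent) was pre-reduced with 400 uM NADPH for 5 min at room temperature, then incubated with compound for 15 min. After 400 uM selenite was added, NADPH fluorescence (Ex 340/Em 450 nm) was followed for 8 min.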
PI4K2A block: inhibitors of human PI4K2A; purified PI4K2A, ADP-Glo luminescence, 1 h; hits give low values; activity change, negative = inhibition, % at 76.9 µM; 420,000 tested, 0.13% active; in the data active = activity change below about -50%; inconclusive = mostly about -30% to -49%;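 also: -100% = wells without enzyme as full effect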
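In this quantitative HTS, ADP production by PI4K2A was quantified luminescently after 1 h at ambient temperature; 100 microM adenosine served as plate-quality control.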
GALK inh: inhibitors of human galactokinase; Purified GALK, Kinase-Glo residual ATP luminescence; P51570; Potency, µM (series often up to 57.5 µM), for inactives: at the highest dose activity change, negative = inhibition, most hits filed as inhibitors; 270,000 tested, 0.007% active; AID 1868; also: potency is read from the fitted curve at half-maximal effect; % is scaled to controls: 0 for no effect and ±100 for the full control effect
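GALK at 5 nM final was combined with compound, 35 uM ATP and 100 uM galactose in HEPES pH8.0 with MgCl2 and DTT. The reaction ran one hour at room temperature before luminescent ATP detection.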
Giardia killer: Giardia lamblia killing; Giardia lamblia trophozoite viability; 340,000 tested, 0.15% active; activity change, % at 7.66 µM, hits read low; in the data active = activity change below about -80%; inconclusive = between about -30% and that limit;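 also: parasites exposed to compound for two days anaerobically before the ATP read; % is scaled to controls: 0 for no effect and ±100 for the full control effect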
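Media and compound were dispensed first, then trophozoites at 100 cells/well; plates sat 48 hrs at 37 deg C without oxygen before ATP luminescence reagent was added and read after 15-30 min at room temperature.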
TRb-SRC2 inh: disrupts human TRb binding to SRC2 peptide in AlphaScreen; shares compounds with TrxR1 inh-1; Potency, µM; 30 tested, 50% active; AlphaScreen TRb LBD-SRC2 peptide binding, luminescence; calls by dose curve
HepG2 tox: reduces HepG2 viability in TRb-SRC2 counter-screen; shares compounds with TrxR1 inh-1; Potency, µM; 40 tested, 50% active; HepG2 viability, ATP luminescence (CellTiter-Glo), 72 h; calls by dose curve
AR SRC2 FP: AR-SRC2 (human) interaction inhibition, selectivity. 25 tested, under 10 active. shares compounds with TrxR1 inh-1. calls only. AID 2448. AR-LBD Tx-SRC2-3 fluorescence polarization, 3 h; call rule not given here
PPARg DRIP2 FP: disrupts human PPARgamma binding to DRIP-2 peptide. shares compounds with TrxR1 inh-1. PPARg LBD / Texas Red DRIP-2 peptide, fluorescence polarization, 3 h. Potency, µM. 25 tested, under 10 active; calls by dose curve
Target sequence (P37231 whole entry, looked up, the tested form may be a part): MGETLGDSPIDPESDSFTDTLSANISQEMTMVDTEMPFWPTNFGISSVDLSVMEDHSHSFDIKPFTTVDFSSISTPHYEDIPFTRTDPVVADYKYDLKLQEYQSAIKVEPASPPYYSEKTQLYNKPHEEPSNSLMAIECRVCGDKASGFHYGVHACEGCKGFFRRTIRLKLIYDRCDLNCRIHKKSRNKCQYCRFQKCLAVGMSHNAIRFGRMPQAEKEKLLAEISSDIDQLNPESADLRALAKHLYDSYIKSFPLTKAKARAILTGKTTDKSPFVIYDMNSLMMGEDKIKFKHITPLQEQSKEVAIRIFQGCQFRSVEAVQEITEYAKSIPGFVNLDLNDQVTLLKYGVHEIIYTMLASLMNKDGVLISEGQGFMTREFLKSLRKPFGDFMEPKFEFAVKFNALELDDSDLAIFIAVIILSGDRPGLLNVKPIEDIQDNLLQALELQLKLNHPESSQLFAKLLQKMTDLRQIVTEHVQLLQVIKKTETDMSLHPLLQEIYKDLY
VDR SRC2 FP: VDR-SRC2 (human) interaction inhibition, selectivity; Potency, µM; VDR LBD/SRC2-3 peptide, fluorescence polarization, 3 h; shares compounds with TrxR1 inh-1; 25 tested, under 10 active; calls by dose curve
GR counterassay: inhibits human glutathione reductase in TrxR1 counterassay; activity change, negative = inhibition, % at 57.1 µM; 55 tested, under 10 active; shares compounds with TrxR1 inh-1; AID 652020; purified GR, DTNB reduction absorbance 405 nm kinetic
TrxR1 inh-2: validation of rat thioredoxin reductase 1 inhibitors. 55 tested, 50% active. AID 652023. recombinant TrxR1, NADPH fluorescence consumption, selenite substrate. Potency, µM, most hits filed as inhibitors. shares compounds with TrxR1 inh-1
TrxR1 insulin: TrxR1 inhibition in insulin mechanism assay. shares compounds with TrxR1 inh-1. TrxR1 Trx-coupled insulin reduction, NADPH absorbance 340 nm. Potency, µM. 55 tested, 20% active. AID 652037;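 active = compounds with a measured potency under 100 micromolar; inconclusive = filed, but no rule given; inactive = potency at or above that, or unmeasurable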
TrxR1 inh-3: blocks rat TrxR1 reduction of DTNB; AID 652256; Potency, µM; purified TrxR1, DTNB reduction, A412; 55 tested, 90% active; shares compounds with TrxR1 inh-1;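 active = a half-inhibiting concentration could be measured and was below 100 µM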
Active calls of the source: *; i = inactive; ? = inconclusive; . = not tested or not shown; [ ] = remark or other dose. This is a sample that favours compounds with a hit; in the whole collection about 1.5% have one here. Unless noted, calls follow the shape of the dose curve; as a rule, active = well fitted curve in the direction sought with a large enough effect; inconclusive = small, poorly fitted or top-dose-only effect, or another doubt; inactive = no such curve, though single readings can be large; an effect the other way counts as inactive or inconclusive.

SMILES	TrxR1 substrate	Coupling enz	TrxR1 inh-1	PI4K2A block	GALK inh	Giardia killer	GR counterassay	TrxR1 inh-2	TrxR1 insulin	TrxR1 inh-3	others
Cc1cc2nc(Sc3c([N+](=O)[O-])nc(C)n3Cc3ccccc3)[nH]c2cc1C	-8%	1	7.1µM*	3	-3%	3	-11	3*	32µM*	0.013µM*
CCOC(=O)C1=C(C)N(c2ccccc2)C(=O)/C1=C\c1ccc(O)c(OC)c1	-16%	3	?	-6	0%	6	.	.	.	.
CC(=O)O/N=C1\C(=O)N(Cc2ccc(C)cc2)c2ccccc21	-7%	8	-72%	7	-1%	-13	.	.	.	.
CCN(C(=O)CSc1nc2scc(-c3ccccc3)c2c(=O)n1C)C1CCS(=O)(=O)C1 (centres undefined)	3%	.	25%	1	.	27	.	.	.	.
C=C1CCN(C(CC(C)C)C(=O)NCCCc2ccccc2)S(=O)(=O)c2ccccc21 (centres undefined)	-9%	-2	10%	.	.	-18	.	.	.	.
O=C(COC(=O)c1cc([N+](=O)[O-])ccc1Cl)NC1C2CC3CC(C2)CC1C3 (centres undefined)	.	.	.	.	.	.	.	.	.	.	TRb-SRC2 inh=i;HepG2 tox=i;AR SRC2 FP=i;PPARg DRIP2 FP=i;VDR SRC2 FP=i
CS(=O)(=O)c1ccc(C(=O)OCC(=O)N2CCCCC2)cc1[N+](=O)[O-]	.	.	.	.	.	.	.	.	.	.	HepG2 tox=21µM*
C[C@H]1Cc2c(-c3ccccc3)nc3c(c2CO1)CN(S(=O)(=O)c1ccc(C#N)cc1)CC3	.	0	.	.	.	.	.	.	.	.
CC(C)OC(=O)c1cn(-c2ccccc2)nc1-c1ccco1	8%	0	5µM*	-11	-2%	-13	-13	?	i	2.5µM*
CCOc1ccc(-c2c(C(=O)N/N=C(\C)c3ccncc3)nnn2-c2nonc2N)cc1	13%	-2	-24%	-5	7%	-17	.	.	.	.
Cc1ccccc1NC(=S)NC(=O)CCc1ccccc1	2%	-11	13µM*	-2	0%	8	1	3*	i	36µM*
CCOC(=O)c1c(C)oc2c1c(CN1CCN(CCO)CC1)c(O)c1ccccc12	6%[57.1 µM]	-25	1.1µM*	1	0%	7	-21	0.3*	i	0.77µM*
N#C/C(=C1/SC[C@@H](c2ccc(Cl)cc2Cl)S1)n1ccnc1	.	.	.	-10	.	.	.	.	.	.
CCOc1cc(CNc2ccc(N3CCCC3)cc2)cc(Cl)c1OC	-13%	-22	3.5µM*	-9	.	-3	-6	?	i	8µM*
C[S+](=O)([O-])c1ccc(C(=O)OCC(=O)NC2C3CC4CC(C3)CC2C4)cc1 (centres undefined)	.	.	.	.	.	.	.	.	.	.	TRb-SRC2 inh=i;HepG2 tox=i;AR SRC2 FP=i;PPARg DRIP2 FP=i;VDR SRC2 FP=i
FC(F)(F)c1ccc(N2CCOCC2)c(NC2=NCCCCC2)c1	2%	-5	-32%	1	4%	13	.	.	.	.
Brc1cccc(/C=N/Nc2nc(N3CCCCC3)nc(N3CCCCC3)n2)c1	.	-2	.	.	0%	.	.	.	.	.
CCc1cc[n+](CC(=O)c2ccc(F)cc2)cc1C(=O)O	5%	.	4%	.	.	.	.	.	.	.
O=C(COC(=O)c1cc([N+](=O)[O-])ccc1F)NC1C2CC3CC(C2)CC1C3 (centres undefined)	.	.	.	.	.	.	.	.	.	.	TRb-SRC2 inh=i;HepG2 tox=i;AR SRC2 FP=i;PPARg DRIP2 FP=i;VDR SRC2 FP=i
CCCn1c(N)c(C(c2ccc(OC)cc2)N2CCN(c3ccccc3)CC2)c(=O)[nH]c1=O (centres undefined)	8%[57.1 µM]	1	10µM*	0	-1%	9	1	?	i	0.17µM*
N#Cc1c(NC(=S)NC(=O)c2ccccc2)sc2c1CCC2	-1%	3	?	1	0%	10	.	.	.	.
